Test results: PubChem BioAssay (NCATS)
Inconclusive results are not listed. Active and inactive are the calls of the source. Unless noted, calls follow the shape of the dose curve; as a rule, active = well fitted curve in the direction sought with a large enough effect; inconclusive = small, poorly fitted or top-dose-only effect, or another doubt; inactive = no such curve, though single readings can be large; an effect the other way counts as inactive or inconclusive.

What was measured:
[1] = Cytometric Cell-Based qHTS for Inhibitors of the mTORC1 Signaling Pathway in MEF (Tsc2-/-, p53-/-) Cells (AID 2660);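 also: Tsc2 and p53 null MEFs carrying empty vector with compound for 24 h; percent of cells above a phospho-rpS6 to PI ratio cutoff in each well; series mostly up to about 38 µM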
Summary of the method: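 Immunofluorescence qHTS of rpS6 Ser235/236 phosphorylation: MEFs (Tsc2-/-, p53-/-) treated 24 h, 37 C, in DMEM + 10% FBS. Alexa-488 signal normalized to PI count, referenced to rapamycin (7.5 nM) and DMSO; PI cell number recorded for viability.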

[2] = High Content Imaging Cell-Based qHTS for Inhibitors of the mTORC1 Signaling Pathway in MEF (Tsc2-/-, p53-/-) Cells (AID 2666);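 also: percent of cells scored positive for phospho-rpS6 Ser235/236 immunostaining by imaging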
Summary of the method: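 Inhibition of rpS6 phosphorylation is measured by immunofluorescence imaging in empty-vector Tsc2-/-, p53-/- mouse embryonic fibroblasts after 24 hrs compound exposure at 37 degree Celsius. Results are reported as % positive cells per well.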

[3] = Cytometry Cell-Based qHTS for Inhibitors of the mTORC1 Signaling Pathway in MEF cells (AID 2668);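 also: Tsc2-/- p53-/- mouse embryonic fibroblasts stably re-expressing wild-type Tsc2; percent cells positive for phospho-rpS6 Ser235/236 relative to propidium iodide stain; series mostly up to about 38 µM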
Summary of the method: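 In MEFs grown in DMEM + 10% FBS, a 24 hrs compound exposure preceded imaging of phospho-rpS6 Ser235/236 by laser-scanning cytometry.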

[4] = molecular target: Ubiquitin carboxyl-terminal hydrolase 2 (Homo sapiens) (UniProt O75604); experiment: qHTS Validation Assay for Inhibitors of Ubiquitin-specific Protease USP2a Using CHOP2 as the Reporter (AID 463106); also: potency is read from the fitted curve at half-maximal effect
Summary of the method: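 Inhibition is expressed relative to NEM as the full-inhibition control, with concentration-response curves classed by fit quality, magnitude and activity. Enzyme (USP2 core, 10nM) meets 25nM Ub-CHOP2 after compound preincubation; readings are taken at 60min.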

[5] = molecular target: DNA polymerase III PolC-type (Bacillus subtilis (strain 168)) (UniProt P13267); experiment: qHTS Validation Assay for the Inhibitors of DNA Replication in Gram-Positive Bacteria (AID 485295); also: potency is read from the fitted curve at half-maximal effect
Summary of the method: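 Inhibition of DNA synthesis by the reconstituted PolC holoenzyme, monitored through PicoGreen staining of dsDNA formed from ssM13Gori, dNTPs and NTPs, with compound preincubation and room-temperature reaction.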

[6] = molecular target: Tumor susceptibility gene 101 protein (Homo sapiens) (UniProt Q99816); experiment: qHTS Validation Assay for Iinhibitors of HIV-1 Budding by Blocking the Interaction of PTAP/TSG101 (AID 485342; calls by dose curve)
Summary of the method: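 Compound wells held the Tsg101 binding domain (10 uM) and a FITC-conjugated PTAP peptide (50 nM) in buffer at pH 7.5 containing 0.15 M NaCl and 0.01% Tween 20; polarization was recorded after 20 min, r.t.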

[7] = qHTS Validation Assay to Find Inhibitors of Chronic Active B-Cell Receptor Signaling (AID 485345; active = well fitted curve in the direction sought with a large enough effect in the main read-out, with a control signal flat, not every such curve was filed as active)
Summary of the method: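 TMD8 ABC-DLBCL cells with dox-inducible green luciferase–IκBα fusion and red native luciferase; compounds 46 uM–3 nM, 4 h at 37C with doxycycline in 0.5% FBS IMDM. Green/red ratio normalized to basal and 10 uM MG-132.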

[8] = molecular target: Beta-2 adrenergic receptor (Homo sapiens) (UniProt P07550); experiment: qHTS validation assay of beta-arrestin-biased ligands of beta2-adrenergic receptor (AID 485366)
Summary of the method: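 Agonism was measured as beta-arrestin recruitment to recombinant beta2-AR, releasing tTA to drive luciferase. Cells were exposed for 18 hr at 37 degrees C to a series up to 46 microM. %Activity from corrected luminescence gave concentration-response curves.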

[9] = qHTS Assay for Identification of Small Molecule Inducers of Hypoxia Response (AID 2120; active = well fitted curve in the direction sought with a large enough effect in the signal ratio, with a control signal flat, not every such curve was filed as active; the % refers to the signal ratio)
Summary of the method: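 Read-out: CCF4 FRET emission ratio 460nm/530nm (excitation 405nm), converted to %Activity, with AC50 fitted across a compound titration. ME-180 cells carried an HRE-driven beta-lactamase reporter; compound exposure 17 h, 37 degrees C.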

[10] = molecular target: Ferritin light chain (Equus caballus) (UniProt P02791); experiment: qHTS Validation Assay for Identification of Novel General Anesthetics (AID 2323); also: series mostly up to about 77 µM
Summary of the method: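 Normalized fluorescence response, scaled between free 1-AMA and 1-AMA/apoferritin complex, fitted to a four-parameter Hill equation for concentration-effect values. Binding mix: 10 uM horse-spleen apoferritin, 50% saturated 1-AMA in PBS; read 380/535 nm after 10 min.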

[11] = molecular target: ATP-dependent DNA helicase Q1 (Homo sapiens) (UniProt P46063); experiment: qHTS Validation Assay for Inhibitors of RecQ-Like Dna Helicase 1 (RECQ1) (AID 2353); also: potency is read from the fitted curve at half-maximal effect
Summary of the method: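 RECQ1T1 50 nM; forked duplex (20 bp + 30-nt ss tails) 200 nM, ATP 2 mM final; pH 8.0, 2 mM MgCl2, 2.5 ug/ml poly(dI-dC); 15 min compound preincubation; discontinuous kinetic read over 2 h at RT.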

[12] = Validation screen for inhibitors of Lassa infection (AID 463096; calls by dose curve)
[13] = molecular target: ATP-dependent 6-phosphofructokinase (Trypanosoma brucei brucei) (UniProt O15648); experiment: qHTS Validation Assay to Find Inhibitors of T. brucei phosphofructokinase (AID 485368); also: potency is read from the fitted curve at half-maximal effect
Summary of the method: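 ADP-Glo luminescence, two-step: residual ATP depleted, then ADP converted to ATP for luciferase. Enzyme 1.25 nM, F6P 0.5 mM, ATP 0.1 mM, pH 8.0 TEA buffer, 45 min RT. Curves fitted and classed by quality and efficacy.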

[14] = High Content Imaging Cell-Based qHTS for Inhibitors of the mTORC1 Signaling Pathway in MEF Cells (AID 2667);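 also: Tsc2-/- p53-/- MEFs stably re-expressing wild-type Tsc2 exposed 24 h; series mostly up to about 38 µM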
Summary of the method: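 Fixed-cell imaging of phospho-S6 (Ser235/236, Alexa-488) after 24 hrs of compound treatment at 37 degree Celsius. Signal was normalized to Hoechst, and thresholds from the highest and lowest wells split cells into % active versus % non-active.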

[15] = Validation screen for small molecules that induce DNA re-replication in MCF 10A normal breast cells (AID 463097); also: nearly all actives have a fitted effect of over 60% in size
Summary of the method: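 Following 48 hr compound incubation (37 C, 5% CO2), MCF 10A cells receive Hoechst for 40 min at 37 C. Nuclei are then scanned (excitation 405 nm, emission 500-530 nm) for total fluorescence intensity.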

[16] = molecular target: RecQ-like DNA helicase BLM (Homo sapiens) (UniProt P54132); experiment: qHTS Validation Assay for Inhibitors of Bloom's syndrome helicase (BLM) (AID 2364); also: potency is read from the fitted curve at half-maximal effect
Summary of the method: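 BLM 50 nM in 25 mM Tris-HCl pH 8.0, 5 mM NaCl, 2 mM MgCl2, 1 mM DTT, 0.01% Tween-20, 2.5 ug/ml poly(dI-dC); 15 min cpd preinc, RT. Start: 200 nM forked DNA + 2 mM ATP (final). TAMRA read, 2 reads 2 h apart.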

Measured: Potency

Tumor susceptibility gene 101 protein (Homo sapiens), sequence (Q99816 whole entry, looked up, the tested form may be a part): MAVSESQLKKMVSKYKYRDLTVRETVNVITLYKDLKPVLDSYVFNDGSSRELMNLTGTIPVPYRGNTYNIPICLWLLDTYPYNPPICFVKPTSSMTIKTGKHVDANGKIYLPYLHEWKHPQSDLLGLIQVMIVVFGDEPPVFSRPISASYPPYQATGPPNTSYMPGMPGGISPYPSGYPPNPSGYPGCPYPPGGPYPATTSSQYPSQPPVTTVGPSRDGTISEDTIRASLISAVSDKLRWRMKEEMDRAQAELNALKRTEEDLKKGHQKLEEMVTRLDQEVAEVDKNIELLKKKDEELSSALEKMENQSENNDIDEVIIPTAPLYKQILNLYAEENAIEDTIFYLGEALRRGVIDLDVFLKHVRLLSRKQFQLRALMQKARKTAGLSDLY
Ferritin light chain (Equus caballus), sequence (P02791 2-175 limits assumed): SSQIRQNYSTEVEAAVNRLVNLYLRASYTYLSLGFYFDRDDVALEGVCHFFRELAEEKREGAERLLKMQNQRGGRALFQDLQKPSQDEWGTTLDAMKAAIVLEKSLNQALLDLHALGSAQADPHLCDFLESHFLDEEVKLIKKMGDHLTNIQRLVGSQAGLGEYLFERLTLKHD
DNA polymerase III PolC-type (Bacillus subtilis (strain 168)), sequence (P13267 whole entry, looked up): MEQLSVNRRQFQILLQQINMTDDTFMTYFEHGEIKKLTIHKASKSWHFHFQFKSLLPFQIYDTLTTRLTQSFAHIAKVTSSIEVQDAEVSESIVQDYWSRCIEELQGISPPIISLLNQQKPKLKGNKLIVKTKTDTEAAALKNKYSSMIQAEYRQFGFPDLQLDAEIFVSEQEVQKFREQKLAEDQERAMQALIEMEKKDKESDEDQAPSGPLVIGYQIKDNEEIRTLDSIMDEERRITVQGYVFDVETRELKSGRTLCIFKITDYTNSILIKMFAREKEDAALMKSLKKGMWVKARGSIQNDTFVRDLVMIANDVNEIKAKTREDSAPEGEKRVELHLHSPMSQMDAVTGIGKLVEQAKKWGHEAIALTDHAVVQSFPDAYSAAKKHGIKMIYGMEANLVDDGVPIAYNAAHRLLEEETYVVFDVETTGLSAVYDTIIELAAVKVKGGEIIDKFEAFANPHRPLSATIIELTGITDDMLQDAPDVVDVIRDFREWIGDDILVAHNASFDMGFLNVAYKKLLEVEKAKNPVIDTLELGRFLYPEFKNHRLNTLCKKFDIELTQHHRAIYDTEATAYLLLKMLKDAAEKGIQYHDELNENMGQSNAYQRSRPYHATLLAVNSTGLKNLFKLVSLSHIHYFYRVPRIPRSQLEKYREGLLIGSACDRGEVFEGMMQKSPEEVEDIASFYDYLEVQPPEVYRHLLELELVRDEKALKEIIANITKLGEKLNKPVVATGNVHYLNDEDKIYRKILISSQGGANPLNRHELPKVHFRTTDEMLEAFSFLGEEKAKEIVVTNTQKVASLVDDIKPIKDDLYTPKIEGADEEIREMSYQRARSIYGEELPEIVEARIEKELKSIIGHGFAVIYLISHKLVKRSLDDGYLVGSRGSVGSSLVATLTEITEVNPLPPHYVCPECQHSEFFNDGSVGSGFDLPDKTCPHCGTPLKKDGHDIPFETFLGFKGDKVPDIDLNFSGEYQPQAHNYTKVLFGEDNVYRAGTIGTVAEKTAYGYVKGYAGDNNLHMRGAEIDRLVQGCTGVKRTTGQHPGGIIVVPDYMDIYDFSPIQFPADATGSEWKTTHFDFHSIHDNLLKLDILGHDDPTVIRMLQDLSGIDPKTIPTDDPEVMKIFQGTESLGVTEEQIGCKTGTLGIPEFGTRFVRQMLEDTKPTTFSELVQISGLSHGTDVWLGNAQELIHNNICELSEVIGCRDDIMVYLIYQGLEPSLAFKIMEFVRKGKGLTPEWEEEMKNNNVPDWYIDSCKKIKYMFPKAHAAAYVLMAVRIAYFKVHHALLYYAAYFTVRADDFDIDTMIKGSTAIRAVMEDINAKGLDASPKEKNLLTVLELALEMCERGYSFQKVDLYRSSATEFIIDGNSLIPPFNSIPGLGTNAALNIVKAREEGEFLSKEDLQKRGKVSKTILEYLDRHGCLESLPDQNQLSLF
ATP-dependent DNA helicase Q1 (Homo sapiens), sequence (P46063 whole entry, looked up): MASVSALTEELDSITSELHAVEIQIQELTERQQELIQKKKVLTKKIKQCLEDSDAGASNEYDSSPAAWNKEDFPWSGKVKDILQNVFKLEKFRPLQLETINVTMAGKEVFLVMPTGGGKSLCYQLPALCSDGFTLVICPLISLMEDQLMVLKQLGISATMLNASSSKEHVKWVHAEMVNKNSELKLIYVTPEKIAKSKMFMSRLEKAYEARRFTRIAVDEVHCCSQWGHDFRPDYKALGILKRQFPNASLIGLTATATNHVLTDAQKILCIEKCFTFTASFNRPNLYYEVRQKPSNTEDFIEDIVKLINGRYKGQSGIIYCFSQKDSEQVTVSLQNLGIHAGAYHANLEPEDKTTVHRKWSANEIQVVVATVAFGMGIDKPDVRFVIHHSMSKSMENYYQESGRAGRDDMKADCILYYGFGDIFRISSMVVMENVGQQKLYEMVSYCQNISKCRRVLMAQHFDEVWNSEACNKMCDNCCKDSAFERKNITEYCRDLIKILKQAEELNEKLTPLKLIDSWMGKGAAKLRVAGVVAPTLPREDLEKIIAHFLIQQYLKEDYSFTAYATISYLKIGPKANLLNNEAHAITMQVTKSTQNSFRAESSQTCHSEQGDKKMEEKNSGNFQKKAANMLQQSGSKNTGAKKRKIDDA
Ubiquitin carboxyl-terminal hydrolase 2 (Homo sapiens), sequence (O75604 whole entry, looked up): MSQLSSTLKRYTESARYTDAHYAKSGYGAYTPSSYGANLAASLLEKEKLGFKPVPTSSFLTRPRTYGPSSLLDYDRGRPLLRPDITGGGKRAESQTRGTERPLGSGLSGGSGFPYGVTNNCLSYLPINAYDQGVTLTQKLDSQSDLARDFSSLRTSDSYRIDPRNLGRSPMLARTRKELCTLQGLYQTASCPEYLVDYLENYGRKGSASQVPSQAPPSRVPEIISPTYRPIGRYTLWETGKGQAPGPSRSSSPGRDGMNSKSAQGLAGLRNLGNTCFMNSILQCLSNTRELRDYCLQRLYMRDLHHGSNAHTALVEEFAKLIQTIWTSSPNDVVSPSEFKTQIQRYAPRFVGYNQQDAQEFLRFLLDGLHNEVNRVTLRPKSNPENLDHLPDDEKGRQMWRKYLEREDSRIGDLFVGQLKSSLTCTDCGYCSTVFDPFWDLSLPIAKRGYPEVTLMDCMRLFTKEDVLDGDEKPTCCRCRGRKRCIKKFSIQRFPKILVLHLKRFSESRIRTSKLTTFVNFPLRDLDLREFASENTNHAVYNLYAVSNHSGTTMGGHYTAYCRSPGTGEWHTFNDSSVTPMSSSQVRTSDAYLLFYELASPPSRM
Beta-2 adrenergic receptor (Homo sapiens), sequence (P07550 whole entry, looked up): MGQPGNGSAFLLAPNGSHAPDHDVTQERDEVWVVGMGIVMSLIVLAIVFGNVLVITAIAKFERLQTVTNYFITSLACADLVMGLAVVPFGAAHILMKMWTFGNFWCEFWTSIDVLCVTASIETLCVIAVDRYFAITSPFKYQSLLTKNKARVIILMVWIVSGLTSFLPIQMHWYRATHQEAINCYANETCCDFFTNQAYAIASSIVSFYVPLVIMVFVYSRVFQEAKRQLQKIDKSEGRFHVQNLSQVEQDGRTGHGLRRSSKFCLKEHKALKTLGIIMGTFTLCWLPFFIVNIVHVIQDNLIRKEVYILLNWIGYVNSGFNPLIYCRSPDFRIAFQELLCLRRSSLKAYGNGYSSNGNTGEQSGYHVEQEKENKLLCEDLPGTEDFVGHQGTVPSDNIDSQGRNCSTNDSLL
ATP-dependent 6-phosphofructokinase (Trypanosoma brucei brucei), sequence (O15648 whole entry, looked up): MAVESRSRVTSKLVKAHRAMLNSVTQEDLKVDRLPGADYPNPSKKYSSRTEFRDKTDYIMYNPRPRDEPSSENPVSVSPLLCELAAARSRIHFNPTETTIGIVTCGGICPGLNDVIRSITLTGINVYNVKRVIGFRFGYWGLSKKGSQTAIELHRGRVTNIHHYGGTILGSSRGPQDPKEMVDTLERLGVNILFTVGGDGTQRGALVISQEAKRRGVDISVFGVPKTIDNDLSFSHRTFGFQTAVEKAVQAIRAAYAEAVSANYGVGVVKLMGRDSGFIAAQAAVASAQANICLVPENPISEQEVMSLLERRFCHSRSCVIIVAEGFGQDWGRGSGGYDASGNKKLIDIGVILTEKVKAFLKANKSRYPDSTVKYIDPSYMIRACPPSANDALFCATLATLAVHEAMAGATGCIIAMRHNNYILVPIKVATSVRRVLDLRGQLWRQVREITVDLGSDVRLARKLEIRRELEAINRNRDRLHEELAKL

CCCC[N+]1(C)C2CC(OC(=O)[C@H](CO)c3ccccc3)CC1C1OC12 (stereo partly drawn)
inactive: [1] | [2] | [3] | [4] | [5] | [6] | [7] | [8]

O=C/C=C/c1ccccc1
inactive: [9]

c1ccc2c(N3CCNCC3)cccc2c1
inactive: [10] | [11] | [1] | [2] | [12] | [4] | [5] | [6] | [8] | [13]

COc1ccc2c(c1)C13CCCCC1C(C2)N(C)CC3 (stereo not drawn)
inactive: [10] | [11] | [1] | [2] | [14] | [3] | [12] | [15] | [4] | [5] | [6] | [7] | [8]

C[C@@H]1O[C@@H](O[C@H]2C[C@@H](O)[C@]3(CO)[C@@H]4C(CC[C@]3(O)C2)[C@@]2(O)CC[C@H]([C@@H]3COC(=O)C3)[C@@]2(C)C[C@H]4O)[C@H](O)[C@H](O)[C@H]1O (stereo partly drawn)
inactive: [1] | [2] | [3] | [4] | [5] | [6] | [8] | [13]

CCCN1CCc2cccc3c2[C@H]1Cc1ccc(O)c(O)c1-3
inactive: [1] | [2] | [4] | [5] | [6] | [8]
active: [13] 12 µM

ClC=C(Cl)Cl
inactive: [9]

COc1ccc2c(c1O)-c1cccc3c1[C@@H](C2)N(C)CC3
inactive: [1] | [2] | [14] | [3] | [4] | [5] | [6] | [8]

N#CCCN
inactive: [1] | [2] | [14] | [3] | [4] | [5] | [6] | [7] | [8] | [13]

CC(C)(O)[C@@H]1C2OC(=O)[C@@H]1[C@]1(O)C[C@H]3O[C@]34C(=O)O[C@H]2[C@]14C (tested in a mixture with another compound)
inactive: [1] | [2] | [14] | [3] | [4] | [5] | [6] | [7] | [8] | [13]

C=CCN=C=S
inactive: [9]

CN(N=O)c1ccc(O)c(O)c1
active: [11] 1.12 µM | [16] 6.31 µM | [4] 4.14 µM | [5] 23.8 µM
inactive: [1] | [2] | [14] | [3] | [12] | [15] | [6] | [7] | [8]

C[C@H](N)Cc1cccc(C(F)(F)F)c1
inactive: [1] | [2] | [3] | [4] | [5] | [6] | [7] | [8] | [13]

CN1CCc2cc(O)cc3c2[C@H]1Cc1ccc(O)c(O)c1-3
inactive: [4] | [5] | [6] | [7] | [8]

COC(=O)N1CCN(C(=O)Cc2ccc(Cl)c(Cl)c2)C(CN2CCCC2)C1 (stereo not drawn)
inactive: [10] | [11] | [1] | [2] | [14] | [3] | [12] | [15] | [4] | [5] | [6] | [7] | [8]

CCN1C[C@@]2(COC)C3[C@@H](OC)C4[C@@H]1C3([C@@H]1C[C@]3(O)[C@H](OC(=O)c5ccccc5)[C@@H]1[C@]4(OC(C)=O)[C@@H](O)[C@@H]3OC)[C@H](OC)C[C@H]2O
inactive: [1] | [2] | [14] | [3] | [4] | [5] | [6] | [7] | [8] | [13]

CC(C)[C@@]1(NC(=O)[C@@H]2C[C@@H]3c4cccc5[nH]cc(c45)C[C@H]3N(C)C2)O[C@@]2(O)[C@@H]3CCCN3C(=O)[C@H](Cc3ccccc3)N2C1=O
inactive: [1] | [2] | [14] | [3] | [4] | [5] | [6] | [7] | [8] | [13]

O=Cc1ccco1
inactive: [9]

CCCN1CCC[C@@H](c2cccc(O)c2)C1
inactive: [1] | [2] | [14] | [3] | [4] | [5] | [6] | [7] | [8] | [13]
